These results are taken from ChEMBL document CHEMBL3988442, “University of Dundee, Small-Polar-MMV Screening Library” (2021).

For some assays here: Potency and affinity values are given separately.

Holding throughout (design): scale not given: direction of the effect not stated beside the values
Experiment [1] addresses Protein translocase subunit SecA (Escherichia coli (strain K12)) (UniProt P10408). The experiment in a line: Assay to Identify E. coli SecA ATPase Inhibitors. It is filed as functional. The conditions noted are these: 30 µM.
Experiment [2] concerns the target T1, Ubiquitin-activating enzyme e1, putative (Leishmania donovani (strain BPK282A1)) (UniProt E9BSI1).
T1 sequence (whole entry): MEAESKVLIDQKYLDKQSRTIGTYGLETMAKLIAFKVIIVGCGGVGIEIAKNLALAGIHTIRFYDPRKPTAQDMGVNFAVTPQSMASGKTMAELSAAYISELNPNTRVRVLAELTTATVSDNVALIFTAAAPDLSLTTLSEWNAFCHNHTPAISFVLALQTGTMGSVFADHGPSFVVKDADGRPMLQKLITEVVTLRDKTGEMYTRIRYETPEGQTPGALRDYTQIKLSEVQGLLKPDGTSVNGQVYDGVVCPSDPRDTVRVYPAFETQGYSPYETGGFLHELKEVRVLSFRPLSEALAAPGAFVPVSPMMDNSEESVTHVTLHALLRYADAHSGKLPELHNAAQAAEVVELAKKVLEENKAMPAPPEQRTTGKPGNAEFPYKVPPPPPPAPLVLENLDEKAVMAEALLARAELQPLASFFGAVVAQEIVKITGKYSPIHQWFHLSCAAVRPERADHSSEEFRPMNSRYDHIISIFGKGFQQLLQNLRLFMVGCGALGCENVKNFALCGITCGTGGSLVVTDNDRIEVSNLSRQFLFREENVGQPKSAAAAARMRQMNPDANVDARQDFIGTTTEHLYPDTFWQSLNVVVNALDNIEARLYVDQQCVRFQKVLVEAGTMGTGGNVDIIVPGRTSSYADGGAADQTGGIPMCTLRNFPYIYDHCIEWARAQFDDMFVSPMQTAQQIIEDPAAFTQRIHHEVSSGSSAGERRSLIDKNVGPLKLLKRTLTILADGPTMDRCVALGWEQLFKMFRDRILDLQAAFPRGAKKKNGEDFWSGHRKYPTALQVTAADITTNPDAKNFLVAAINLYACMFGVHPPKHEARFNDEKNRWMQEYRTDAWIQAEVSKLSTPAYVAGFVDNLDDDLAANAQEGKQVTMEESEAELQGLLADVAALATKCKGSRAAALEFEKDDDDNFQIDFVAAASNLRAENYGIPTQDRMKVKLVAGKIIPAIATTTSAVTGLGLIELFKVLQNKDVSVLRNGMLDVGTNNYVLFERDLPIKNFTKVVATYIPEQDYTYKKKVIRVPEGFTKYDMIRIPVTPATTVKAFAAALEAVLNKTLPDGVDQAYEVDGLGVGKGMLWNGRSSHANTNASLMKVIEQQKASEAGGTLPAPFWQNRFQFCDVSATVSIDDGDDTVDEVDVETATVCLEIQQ
Briefly: Leishmania donovani Ubiquitin Activating Enzyme (LdE1). It is filed as functional. The conditions noted are these: 30 µM.

The target in experiment [3] is AMP-activated protein kinase, AMPK (Homo sapiens) (UniProt P54646+O43741+P54619+Q9UGJ0+Q9Y478+Q13131+Q9UGI9). The experiment in a line: AMP-dependent Kinase enzyme assay. An in vitro enzyme assay that detects ADP turnover that is directly proportional to AMPK activity. This uses naive AMPK that is activated during the assay with MK-8722. The conditions noted are these: 30 µM. The class given is functional.

The target in experiment [4] is Sialic acid-binding Ig-like lectin 9 (Homo sapiens) (UniProt Q9Y336). The experiment in a line: Hs-Siglec9 ALPHAscreen SOP 20170721. The conditions noted are these: 10 µM.
Chain of Sialic acid-binding Ig-like lectin 9 (Homo sapiens) (Q9Y336 whole entry): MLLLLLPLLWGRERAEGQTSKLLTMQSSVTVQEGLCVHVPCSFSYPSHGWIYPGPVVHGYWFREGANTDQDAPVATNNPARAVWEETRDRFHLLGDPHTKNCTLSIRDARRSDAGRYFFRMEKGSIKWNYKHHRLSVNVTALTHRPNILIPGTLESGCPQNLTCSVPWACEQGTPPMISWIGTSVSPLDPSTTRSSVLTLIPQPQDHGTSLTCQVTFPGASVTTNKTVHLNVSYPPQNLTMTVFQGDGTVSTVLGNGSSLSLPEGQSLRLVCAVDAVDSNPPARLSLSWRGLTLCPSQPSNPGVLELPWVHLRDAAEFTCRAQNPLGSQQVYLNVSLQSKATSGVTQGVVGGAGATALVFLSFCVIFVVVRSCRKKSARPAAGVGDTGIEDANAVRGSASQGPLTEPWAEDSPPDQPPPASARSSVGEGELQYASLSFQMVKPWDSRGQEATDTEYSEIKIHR
Experiment [5] relates to Trypanosoma cruzi. Briefly: Trypanosoma cruzi phosphomannomutase and mannose-1-phosphate guanylyltransferase assay. The class given is functional. The conditions noted are these: 10 µM.
The target in experiment [6] is T2, Arginase-2, mitochondrial (Homo sapiens) (UniProt P78540).
T2 sequence (whole entry): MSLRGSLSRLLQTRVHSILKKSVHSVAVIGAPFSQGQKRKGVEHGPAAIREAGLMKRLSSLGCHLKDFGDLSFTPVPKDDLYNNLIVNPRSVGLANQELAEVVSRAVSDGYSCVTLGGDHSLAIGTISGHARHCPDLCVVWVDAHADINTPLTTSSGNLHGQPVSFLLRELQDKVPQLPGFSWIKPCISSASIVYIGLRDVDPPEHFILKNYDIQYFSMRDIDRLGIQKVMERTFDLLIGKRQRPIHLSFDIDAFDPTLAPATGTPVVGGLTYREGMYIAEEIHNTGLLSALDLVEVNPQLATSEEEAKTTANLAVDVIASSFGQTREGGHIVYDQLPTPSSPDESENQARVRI
Briefly: in vitro enzyme assay to detect the production of urea directly proportional to the activity of Arginase II. Further: in the data most compounds retested in dose-response had high values. It is filed as functional. The conditions noted are these: 33.3 µM.

In experiment [7] the target is T3, Proteasome subunit beta (Trypanosoma cruzi) (UniProt O96673).
T3 sequence (whole entry): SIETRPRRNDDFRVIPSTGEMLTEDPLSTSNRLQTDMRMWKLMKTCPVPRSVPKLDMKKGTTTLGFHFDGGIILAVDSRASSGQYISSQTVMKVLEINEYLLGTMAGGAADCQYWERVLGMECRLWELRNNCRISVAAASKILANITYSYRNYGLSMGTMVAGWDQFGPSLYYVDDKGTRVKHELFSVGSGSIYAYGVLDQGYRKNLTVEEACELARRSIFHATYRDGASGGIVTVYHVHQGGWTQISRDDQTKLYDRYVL
Briefly: Trypanosoma cruzi proteasome chymotrypsin-like activity (TcProtChymo) assay. Further: in the data most compounds retested in dose-response had high values. It is filed as functional. The conditions noted are these: 9.37 µM.

The species entered for experiment [8] is Homo sapiens. Briefly: To identify inhibition of the IFN signalling (Jak-Stat) pathway via expression of an eGFP reporter gene under the control of an IFN-stimulated response element (ISRE) containing MxA promoter. It is filed as functional. The conditions noted are these: 30 µM.
The target in experiment [9] is T4, Tyrosyl-tRNA synthetase, putative (Trypanosoma cruzi (strain CL Brener)) (UniProt Q4DSP6).
T4 sequence (whole entry): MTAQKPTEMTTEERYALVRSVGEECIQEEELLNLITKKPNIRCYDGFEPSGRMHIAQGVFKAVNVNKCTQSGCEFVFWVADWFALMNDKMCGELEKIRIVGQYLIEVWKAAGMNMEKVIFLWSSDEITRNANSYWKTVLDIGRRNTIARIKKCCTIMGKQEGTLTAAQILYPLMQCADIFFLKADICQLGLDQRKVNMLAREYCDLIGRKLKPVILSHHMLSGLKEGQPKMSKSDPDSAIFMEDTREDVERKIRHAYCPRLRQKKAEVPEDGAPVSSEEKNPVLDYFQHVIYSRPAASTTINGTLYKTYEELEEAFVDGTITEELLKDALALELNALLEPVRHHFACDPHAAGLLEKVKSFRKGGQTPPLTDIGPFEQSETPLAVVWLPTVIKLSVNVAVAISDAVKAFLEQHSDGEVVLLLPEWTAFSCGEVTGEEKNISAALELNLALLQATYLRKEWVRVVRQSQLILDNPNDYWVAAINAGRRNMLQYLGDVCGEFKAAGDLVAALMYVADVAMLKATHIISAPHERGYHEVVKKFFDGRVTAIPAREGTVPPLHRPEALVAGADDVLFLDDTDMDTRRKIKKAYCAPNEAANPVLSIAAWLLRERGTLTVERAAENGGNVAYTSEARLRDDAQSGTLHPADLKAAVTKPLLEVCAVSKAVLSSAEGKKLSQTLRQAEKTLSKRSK
The experiment in a line: Trypanosoma cruzi tyrosyl tRNA synthetase (TcYRS) _High Tyrosine SOP. Further: in the data most compounds retested in dose-response had high values. The class given is functional. The conditions noted are these: 30 µM.

Experiment [10] addresses T4, Tyrosyl-tRNA synthetase, putative (Trypanosoma cruzi (strain CL Brener)). The experiment in a line: Trypanosoma cruzi tyrosyl tRNA synthetase (TcYRS) SOP. The conditions noted are these: 30 µM. The class given is functional.
Experiment [11] addresses Chromo domain-containing protein 1 (Saccharomyces cerevisiae (strain ATCC 204508 / S288c) (Baker's yeast)) (UniProt P32657). The experiment in a line: ScCHD-1 Enzyme Inhibition Assay. Further: in the data most compounds retested in dose-response had high values. It is filed as functional. The conditions noted are these: 30 µM.

Chain of Chromo domain-containing protein 1 (Saccharomyces cerevisiae (strain ATCC 204508 / S288c) (Baker's yeast)) (P32657 whole entry, the tested form may be a part): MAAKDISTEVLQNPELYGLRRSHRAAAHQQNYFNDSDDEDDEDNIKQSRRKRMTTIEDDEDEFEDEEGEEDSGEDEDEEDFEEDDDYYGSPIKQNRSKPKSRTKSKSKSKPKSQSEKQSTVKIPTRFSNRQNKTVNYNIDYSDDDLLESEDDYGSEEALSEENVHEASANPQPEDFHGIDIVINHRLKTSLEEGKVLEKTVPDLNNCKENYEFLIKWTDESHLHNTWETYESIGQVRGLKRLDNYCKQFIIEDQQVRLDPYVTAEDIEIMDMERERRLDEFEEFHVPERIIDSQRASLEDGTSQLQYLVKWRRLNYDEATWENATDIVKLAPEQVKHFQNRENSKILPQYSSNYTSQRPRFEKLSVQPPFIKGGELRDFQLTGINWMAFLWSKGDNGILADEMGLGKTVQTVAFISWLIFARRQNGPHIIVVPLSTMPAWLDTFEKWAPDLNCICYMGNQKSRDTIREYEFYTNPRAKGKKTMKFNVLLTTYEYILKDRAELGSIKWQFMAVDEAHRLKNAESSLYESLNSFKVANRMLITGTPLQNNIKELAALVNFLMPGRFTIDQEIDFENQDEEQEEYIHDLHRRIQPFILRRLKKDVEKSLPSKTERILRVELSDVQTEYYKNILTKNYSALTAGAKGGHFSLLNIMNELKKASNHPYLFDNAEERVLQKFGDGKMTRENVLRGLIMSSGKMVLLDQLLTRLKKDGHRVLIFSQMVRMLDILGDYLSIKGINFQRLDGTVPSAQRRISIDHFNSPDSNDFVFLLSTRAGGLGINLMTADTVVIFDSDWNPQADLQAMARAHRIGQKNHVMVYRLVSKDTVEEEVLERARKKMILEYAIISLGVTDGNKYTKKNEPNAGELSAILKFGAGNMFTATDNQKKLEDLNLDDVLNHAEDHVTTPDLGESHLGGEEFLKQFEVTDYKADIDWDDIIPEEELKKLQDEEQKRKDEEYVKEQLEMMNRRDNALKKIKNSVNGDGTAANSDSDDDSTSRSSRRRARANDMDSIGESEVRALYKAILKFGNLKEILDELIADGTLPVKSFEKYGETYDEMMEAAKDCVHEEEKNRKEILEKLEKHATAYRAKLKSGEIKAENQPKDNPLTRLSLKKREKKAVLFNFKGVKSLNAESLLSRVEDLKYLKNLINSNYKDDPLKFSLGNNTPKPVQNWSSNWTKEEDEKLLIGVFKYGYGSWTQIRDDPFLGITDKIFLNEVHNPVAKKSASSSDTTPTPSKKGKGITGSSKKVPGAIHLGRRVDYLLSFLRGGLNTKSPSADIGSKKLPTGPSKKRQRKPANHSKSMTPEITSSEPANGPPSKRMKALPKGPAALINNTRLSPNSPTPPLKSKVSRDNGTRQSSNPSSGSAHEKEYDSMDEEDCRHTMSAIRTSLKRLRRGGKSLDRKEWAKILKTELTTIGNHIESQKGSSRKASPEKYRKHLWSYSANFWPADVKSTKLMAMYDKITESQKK
Chain of Protein translocase subunit SecA (Escherichia coli (strain K12)) (P10408 whole entry): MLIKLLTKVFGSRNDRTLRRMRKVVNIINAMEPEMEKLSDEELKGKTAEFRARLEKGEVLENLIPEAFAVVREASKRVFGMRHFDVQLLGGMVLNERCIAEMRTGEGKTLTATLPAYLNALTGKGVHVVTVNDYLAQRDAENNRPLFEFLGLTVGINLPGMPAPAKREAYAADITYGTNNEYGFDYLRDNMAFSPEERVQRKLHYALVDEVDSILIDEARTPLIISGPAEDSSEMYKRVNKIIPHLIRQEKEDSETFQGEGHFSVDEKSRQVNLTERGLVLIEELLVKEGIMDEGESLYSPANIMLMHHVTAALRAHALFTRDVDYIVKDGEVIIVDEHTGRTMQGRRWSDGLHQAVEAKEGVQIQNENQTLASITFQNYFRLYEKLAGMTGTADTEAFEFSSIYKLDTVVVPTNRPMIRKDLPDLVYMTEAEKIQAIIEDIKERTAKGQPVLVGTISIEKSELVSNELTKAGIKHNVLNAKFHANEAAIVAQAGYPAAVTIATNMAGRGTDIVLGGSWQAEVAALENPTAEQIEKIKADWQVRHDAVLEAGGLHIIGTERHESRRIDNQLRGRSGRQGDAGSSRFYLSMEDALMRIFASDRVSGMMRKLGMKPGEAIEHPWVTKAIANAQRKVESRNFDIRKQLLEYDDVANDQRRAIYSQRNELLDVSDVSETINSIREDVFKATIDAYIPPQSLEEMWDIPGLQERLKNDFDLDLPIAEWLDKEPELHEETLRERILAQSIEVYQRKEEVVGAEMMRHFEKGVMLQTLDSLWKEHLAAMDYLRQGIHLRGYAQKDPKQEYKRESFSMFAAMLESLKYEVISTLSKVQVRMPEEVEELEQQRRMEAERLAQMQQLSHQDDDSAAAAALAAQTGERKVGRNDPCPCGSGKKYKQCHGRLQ

In the case of `CCc1nc(C2CCCN(C(=O)CCn3ccccc3=O)C2)no1` (stereo not given), the Percent Effect in experiment [1] is -2.1%; in experiment [2], 0%; in experiment [3], -7.52%; in experiment [4], -0.82%; in experiment [5] it was 8.08%; in experiment [6], -1.15%. In addition, the Percent Effect in [7] is 1.34%; in experiment [8], -13.7%; in experiment [9] it was -0.49%; in [10], 0%; in experiment [11] it was 2.66%.

In the case of `CNC(=O)C1Cn2ccnc2C2(CCN(CCF)CC2)O1` (stereo not given), the Percent Effect in experiment [1] is -1.42%; in experiment [2], 5.2%; in [3], 2.6%; in experiment [4], -5.27%; in experiment [5], -8.97%; in [6] it was 0.645%. In addition, the Percent Effect in experiment [7] is 13.1%; in experiment [8] it was 15.2%; in experiment [9], 3.17%; in [10], 3.85%; in experiment [11] it was -5.68%.

Take `O=C(CCNCC(F)(F)F)N1CCC(Nc2cccnn2)CC1`: the Percent Effect in [1] is 2.07%; in [2] it was 28.9%; in experiment [3] it was 4.48%; in [4] it was -13.6%; in [5], 5.13%; in experiment [6] it was 4.68%. The Percent Effect in [7] was 8.88%; in experiment [8] it was 12.2%; in [9], 4.43%; in experiment [10], 23.5%; in experiment [11], -14.7%.

`N#Cc1ccccc1C(=O)N1CCC2(CC(=O)NC2=O)C1` (stereo not given): the Percent Effect is 0.342% in experiment [1]; 10.8% in experiment [2]; 0.526% in experiment [3]; 4.48% in experiment [4]; -5.21% in [5]; -2.38% in experiment [6]. Further, the Percent Effect in experiment [7] is 14%; in experiment [8], 14.1%; in experiment [9], 4.76%; in [10], 4.88%; in [11], -3.81%.

Turning to `COC(=O)CCc1c(C)nn(-c2nc(C)cc(=O)[nH]2)c1C`, the Percent Effect was 2.99% in experiment [1]; 15.6% in [2]; 14.8% in experiment [3]; -8.75% in [4]; -3.06% in [5]; 0.645% in experiment [6]. The Percent Effect in experiment [7] was 4.87%; in [8] it was 25.4%; in experiment [9], 7.41%; in experiment [10], 11.5%; in experiment [11], -5.54%.

Consider `Cc1nc(C2CCCN2Cc2nc(C)c(C)o2)no1` (stereo not given), for which the Percent Effect in experiment [1] is -2.9%; in experiment [2], 16.2%; in experiment [3], -2.94%; in [4], -1.49%; in experiment [5], -1.95%; in experiment [6], 1.29%. The Percent Effect in experiment [7] is 4.49%; in experiment [8], -3.4%; in [9], 13.9%; in [10], 25.6%; in experiment [11] it was -5.47%.

Regarding `CN(Cc1cccs1)C(=O)CS(=O)(=O)Cc1ccc(Cl)c(Cl)c1`, the Percent Effect in experiment [1] was -3.83%; in [2] it was 2.6%; in experiment [3] it was 4.47%; in experiment [4] it was -21.6%; in experiment [5], 5.39%; in experiment [6], -2.74%. For the same compound, the Percent Effect in [7] is 16.7%; in [8], 6.68%; in experiment [9], -11.4%; in experiment [10], -2.35%; in [11], -21.7%.

With `Cc1ccc(OCCC(=O)NC2CCc3nccn3C2)cc1` (stereo not given), the Percent Effect in experiment [1] was -6%; in [2] it was 0%; in experiment [3], 7.39%; in experiment [4], 1.52%; in experiment [5], -1.07%; in experiment [6], -13%. In addition, the Percent Effect in experiment [7] was 17.6%; in experiment [8] it was -12.9%; in experiment [9], 5.32%; in experiment [10], 13%; in [11] it was -2.38%.

For the compound `N#Cc1ccc(C(=O)N2CC[C@H]3[C@@H]2CCC(=O)N3c2ccccc2)cc1`, the Percent Effect is 1.09% in [1]; 0% in experiment [2]; 6.69% in experiment [3]; -7.59% in experiment [4]; -7.68% in [5]; 4.89% in experiment [6]. The Percent Effect in [7] is 6.08%; in [8], 0.115%; in [9] it was 4.25%; in experiment [10], 11.5%; in experiment [11], -4.7%.

For the compound `CCOCCn1c(=O)[nH]c2cc(C(=O)N(C)CCc3cn[nH]c3)ccc21`, the Percent Effect in experiment [1] turned out to be 0.265%; in [2], 16.2%; in [3] it was 4.85%; in experiment [4], 14.1%; in experiment [5] it was 5.6%; in [6], 22.4%. Also, the Percent Effect in experiment [7] is 17.8%; in experiment [8], 13%; in experiment [9], 3.7%; in experiment [10] it was 12.2%; in [11], -7.29%.
